{"source": "PubChem BioAssay AID1852", "about": "(Sanford-Burnham Center for Chemical Genomics, 2009)", "note": "Out of some 2,500 compounds screened, about 1,100 (44%) were called active.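 The calls were made as follows: active = inhibition above 50% at 4 µM in the single-point screen; inactive = inhibition of 50% or less.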 So high a share suggests a set chosen from earlier hits. The list shows a part of the results.", "data": [{"assay": "blockers of TNF-a NF-kB luciferase induction – cell-based, HEK293T NF-kB-Luc, luminescence, selectivity assay for NOD1/NOD2 signaling inhibitor project, primary screen (AID 1852)", "details": "TNF-a induced, 14 h, at 4 µM, stronger effect = higher value", "values": [{"smiles": "c1ccc(CC2CCN(c3ncnc4sccc34)CC2)cc1", "inhibition": "42.7% (inactive)"}, {"smiles": "Cc1ccnc(OC(C(=O)O)C(OCc2ccccc2)(c2ccc(F)cc2)c2ccc(F)cc2)n1", "note": "(stereo not given)", "inhibition": "-7.9% (inactive)"}, {"smiles": "O=C(OCn1ncc(Cl)c(Cl)c1=O)c1cccc(C(F)(F)F)c1", "inhibition": "43% (inactive)"}, {"smiles": "CCNS(=O)(=O)c1ccc(NC(=O)Cn2cc([N+](=O)[O-])cn2)cc1", "inhibition": "25% (inactive)"}, {"smiles": "Cc1cccc(-n2ncc3c2CCCC3NC(=O)C2(C(N)=O)CC2)c1C", "note": "(stereo not given)", "inhibition": "29.3% (inactive)"}, {"smiles": "Cc1cccc(Nc2nc(N)nc(CCl)n2)c1", "inhibition": "25.3% (inactive)"}, {"smiles": "Cc1scc(C(=O)N/N=C/c2ccc([N+](=O)[O-])o2)c1C", "inhibition": "72% (active)"}, {"smiles": "C/C(=N\\NC(=O)c1ccc(Cl)c(Cl)c1)c1ccc(Br)s1", "inhibition": "40.4% (inactive)"}, {"smiles": "N#CC(C#N)=C(Nc1ccc(F)cc1)SCc1cccc(F)c1", "inhibition": "81.7% (active)"}, {"smiles": "CC(=O)c1c(C)[nH]c(C(=O)Nc2nc(-c3ccccc3)c(C)s2)c1C", "inhibition": "-37.3% (inactive)"}, {"smiles": "CC(C)n1c(CN(C)Cc2ccccc2)nc2c1c(=O)n(C)c(=O)n2C", "inhibition": "38.7% (inactive)"}, {"smiles": "Cc1ccc(-c2nc3cccnc3s2)cc1NS(=O)(=O)c1ccc2c(c1)OCCO2", "inhibition": "27.3% (inactive)"}, {"smiles": "COC(CN(C(=O)CCl)C(C(=O)NC1CCCC(C)C1C)c1ccc(C)cc1)OC", "note": "(stereo not given)", "inhibition": "15.4% (inactive)"}, {"smiles": "Cc1ccc(C)c(-n2c3nc(=O)[nH]c(=O)c-3cc3cc([N+](=O)[O-])ccc32)c1", "inhibition": "58.5% (active)"}, {"smiles": "CCOC(=O)N1CCN(C(=O)c2ccc(Oc3ccc([N+](=O)[O-])cc3)cc2)CC1", "inhibition": "-11.6% (inactive)"}, {"smiles": "CCCCc1cc(=O)oc2cc(O)cc(O)c12", "inhibition": "21.4% (inactive)"}, {"smiles": "Oc1cc2c(cc1C(c1ccc(Cl)c(Cl)c1)N1CCCC1)OCO2", "note": "(stereo not given)", "inhibition": "-22.5% (inactive)"}, {"smiles": "COc1cccc(OCCn2cc(C=O)c3ccccc32)c1", "inhibition": "42.4% (inactive)"}, {"smiles": "O=C(Nc1cccc(S(=O)(=O)N2CCCCC2)c1)Nc1ccc(Cl)cc1Cl", "inhibition": "-29.7% (inactive)"}, {"smiles": "COc1ccc(N(CC(=O)Nc2cccc(N(C)S(C)(=O)=O)c2)S(=O)(=O)c2ccc(C)cc2)cc1", "inhibition": "14.3% (inactive)"}, {"smiles": "CC(=O)Nc1ccc(S(=O)(=O)Nc2ccc3c(c2)CCC3)cc1", "inhibition": "85% (active)"}, {"smiles": "COc1ccc(OC)c(CCNC(=O)Cn2nc(C)c3c(C)n(-c4ccc(C)cc4)nc3c2=O)c1", "inhibition": "69.7% (active)"}, {"smiles": "CC1CCc2sc3ncnc(N4CCOCC4)c3c2C1", "note": "(stereo not given)", "inhibition": "29.3% (inactive)"}, {"smiles": "COc1ccc(C(=O)/C(C#N)=N/Nc2cccc([N+](=O)[O-])c2)cc1", "inhibition": "87.9% (active)"}, {"smiles": "CC(C)CCn1c(Sc2nc3ccccc3o2)nc2c1c(=O)[nH]c(=O)n2C", "inhibition": "26.6% (inactive)"}, {"smiles": "O=C(Nc1ccccc1C(=O)O)c1cc(S(=O)(=O)Nc2ccccc2)ccc1Cl", "inhibition": "58.9% (active)"}, {"smiles": "O=C(Oc1c(-c2ccccc2)c(=O)n2c3c(cccc13)CC2)c1ccccc1", "inhibition": "75.1% (active)"}, {"smiles": "N#Cc1ccc(Cl)cc1NC(=O)CSc1nc2nc(-c3cccs3)cc(C(F)(F)F)c2c(=O)[nH]1", "inhibition": "46.8% (inactive)"}, {"smiles": "O=C(N/N=C/c1ccccc1O)c1cccc2ccccc12", "inhibition": "99.3% (active)"}, {"smiles": "O=C(Nc1nnc(-c2ccc3c(c2)CCCC3)o1)c1ccccc1Cl", "inhibition": "106% (active)"}, {"smiles": "Oc1[nH]c2ccccc2c1N=Nc1nc(Nc2ccccc2)nc(N2CCOCC2)n1", "inhibition": "12.6% (inactive)"}, {"smiles": "C=CCC1(CC=C)CCCN1C(=O)c1cc(COc2cncc(Cl)c2)on1", "inhibition": "19.5% (inactive)"}, {"smiles": "CCCCCCc1cc2cc(S(=O)(=O)c3ccc(F)c(Cl)c3)c(=O)oc2cc1O", "inhibition": "38.7% (inactive)"}, {"smiles": "CN(Cc1ccccc1)S(=O)(=O)c1nnc(NC(=O)c2ccc(F)cc2)s1", "inhibition": "74.3% (active)"}, {"smiles": "CC(=O)Nc1nc(C)c(-c2csc(Nc3ccc(O)cc3)n2)s1", "inhibition": "58.5% (active)"}, {"smiles": "COc1ccccc1Nc1nc(NCC2CCCO2)c2ccccc2n1", "note": "(stereo not given)", "inhibition": "39.1% (inactive)"}, {"smiles": "COc1ccc(CCN2CC(C(=O)N(C)CC(=O)Nc3cccc(F)c3)CC2=O)cc1OC", "note": "(stereo not given)", "inhibition": "21.5% (inactive)"}, {"smiles": "Cc1cc(C(=O)CSc2nc3ccccc3c(=O)n2C)c(C)n1CC1CCCO1", "note": "(stereo not given)", "inhibition": "65.9% (active)"}, {"smiles": "O=C(CCl)Nc1cccc(S(=O)(=O)N2CCCCCC2)c1", "inhibition": "30.6% (inactive)"}, {"smiles": "CCSc1nsc(NC(=O)Nc2cccc(F)c2)n1", "inhibition": "46.9% (inactive)"}, {"smiles": "Cc1nc([N+](=O)[O-])c(Sc2nc3ccccc3[nH]2)n1Cc1ccccc1", "inhibition": "36.1% (inactive)"}, {"smiles": "COc1ccc(Oc2ccccc2/C=N/O)cc1", "inhibition": "81.6% (active)"}, {"smiles": "CCOc1ccccc1-n1c(SCC(=O)Nc2ccccc2C(=O)O)nc2ccccc2c1=O", "inhibition": "-2.7% (inactive)"}, {"smiles": "CCn1nc(C)cc1C(=O)NC1CCCc2c1cnn2-c1ccc(C)c(C)c1", "note": "(stereo not given)", "inhibition": "58.9% (active)"}, {"smiles": "COc1ccc(-c2c[n+]3c(n2-c2ccc(C)cc2)CCCCC3)cc1", "inhibition": "50.3% (active)"}, {"smiles": "N#Cc1c(NC(=O)CSc2ncn[nH]2)sc2c1CCCCC2", "inhibition": "73.9% (active)"}, {"smiles": "COc1ccc2nc(Nc3nc(C)c(C(C)=O)s3)sc2c1", "inhibition": "-12.9% (inactive)"}, {"smiles": "Cc1cc(C)cc(OCC(=O)OC/C(O)=C(\\C#N)c2nc3ccccc3[nH]2)c1", "inhibition": "103% (active)"}, {"smiles": "CN(C)S(=O)(=O)N1CCC(Oc2cccc(C(=O)NC3CCCCCC3)c2)CC1", "inhibition": "54% (active)"}, {"smiles": "Oc1nc(Nc2ccc(Cl)cc2Cl)sc1/C=C1\\C=Nc2ccccc21", "inhibition": "5.6% (inactive)"}, {"smiles": "Cn1ncc([N+](=O)[O-])c1C(=O)Nc1ccc(-c2ccccc2)cc1", "inhibition": "-39.7% (inactive)"}, {"smiles": "CSC(=S)N/N=C/c1ccc(Br)cc1", "inhibition": "3.9% (inactive)"}, {"smiles": "CCOC(=O)c1sc(N2C(=O)C(O)=C(C(=O)c3ccco3)C2c2ccco2)nc1C", "note": "(stereo not given)", "inhibition": "76.1% (active)"}, {"smiles": "COc1ccc(CCNc2cc(N3CCN(C(=O)c4ccccc4F)CC3)ccc2[N+](=O)[O-])cc1OC", "inhibition": "85.7% (active)"}, {"smiles": "N#C/C(=C\\c1ccc(O)c([N+](=O)[O-])c1)c1nc2ccccc2s1", "inhibition": "76.9% (active)"}, {"smiles": "CCc1ccc(C(=O)Nc2nc3ccccc3[nH]2)cc1", "inhibition": "103% (active)"}, {"smiles": "Cc1ccc(OCC(=O)c2cc(C)n(Cc3ccco3)c2C)c([N+](=O)[O-])n1", "inhibition": "65.1% (active)"}, {"smiles": "Cc1c(Cl)cccc1NC(=S)NNc1ncc(C(F)(F)F)cc1Cl", "inhibition": "28.7% (inactive)"}, {"smiles": "COc1ccccc1-c1nnc(SCC(=O)Nc2nc(-c3ccccc3)cs2)n1C", "inhibition": "31.2% (inactive)"}, {"smiles": "Cc1cc(C)c(S(=O)(=O)/N=C2\\C=C(NS(=O)(=O)c3ccccc3)C(=O)c3ccccc32)c(C)c1", "inhibition": "94.9% (active)"}, {"smiles": "Cc1ccc(O)c(N=Cc2cc(Cc3ccccc3)cc([N+](=O)[O-])c2O)c1", "inhibition": "-1.6% (inactive)"}, {"smiles": "O=S(=O)(/C(=C/c1ccc(C(F)(F)F)cc1)c1nc2ccccc2[nH]1)c1ccccc1", "inhibition": "72.8% (active)"}, {"smiles": "O=C(Oc1c(Cl)cc(Cl)c2cccnc12)c1ccco1", "inhibition": "106% (active)"}, {"smiles": "COc1cccc(/C=N/NC(=O)CNC(=O)C(c2ccccc2)c2ccccc2)c1O", "inhibition": "92.3% (active)"}, {"smiles": "COc1ccc2nc(N3CCCCC3)c(/C=C3\\SC(=S)NC3=O)cc2c1", "inhibition": "43.6% (inactive)"}, {"smiles": "COc1ccc(CNC(=O)c2ccc3ccccc3n2)cc1OC", "inhibition": "38% (inactive)"}, {"smiles": "Cc1ccc(S(=O)(=O)c2c(C(=O)c3ccccc3)cnc3cc4c(cc23)OCCO4)cc1", "inhibition": "1.5% (inactive)"}, {"smiles": "Cc1ccc(-n2c3nc(=O)[nH]c(=O)c-3cc3cc([N+](=O)[O-])ccc32)cc1C", "inhibition": "41.9% (inactive)"}, {"smiles": "CC1=NNC(=O)/C1=C\\c1cn(-c2ccccc2)nc1-c1cccs1", "inhibition": "-42.7% (inactive)"}, {"smiles": "O=C(CCl)N=c1sccn1Cc1ccccc1Cl", "inhibition": "48.8% (inactive)"}, {"smiles": "CNc1nc(-c2ccc3c(c2)CCN3S(=O)(=O)c2ccccc2)c(C)s1", "inhibition": "79.2% (active)"}, {"smiles": "CC1=NN(c2ccc(Cl)cc2)C(=O)C1C(c1ccccc1O)c1c(C)[nH]n(-c2ccc(Cl)cc2)c1=O", "note": "(stereo not given)", "inhibition": "-30.7% (inactive)"}, {"smiles": "O=C(N/N=C/c1ccc([N+](=O)[O-])o1)c1ccc2c(c1)OCO2", "inhibition": "71.8% (active)"}, {"smiles": "CN1/C(=C/c2cc[n+](C)c3ccccc23)C=Cc2ccccc21", "inhibition": "47.9% (inactive)"}, {"smiles": "CCOc1ccc(NC(=O)c2ccccc2NS(=O)(=O)c2ccc(F)cc2)c([N+](=O)[O-])c1", "inhibition": "11.5% (inactive)"}, {"smiles": "CCOC(=O)c1sc(NC(=O)c2cc(-c3ccccc3)nc3ccccc23)c(C#N)c1C", "inhibition": "80.3% (active)"}, {"smiles": "Cc1ccc(C(=O)NC(C#N)=C(Cl)Cl)cc1", "inhibition": "94.7% (active)"}, {"smiles": "CC1CCCN(c2ncnc3c2cnn3-c2ccc(Cl)cc2)C1", "note": "(stereo not given)", "inhibition": "45.4% (inactive)"}, {"smiles": "Cn1c(=O)c(C#N)c(-c2ccc(F)cc2)c2cc(C(=O)c3cc(Cl)cc(Cl)c3O)cnc21", "inhibition": "95.8% (active)"}, {"smiles": "C/C(=N\\NC(=O)c1nnn(-c2nonc2N)c1CN1CCCCC1)c1ccccc1O", "inhibition": "64.6% (active)"}, {"smiles": "C=CCn1c(Oc2ccccc2F)nc2c1c(=O)n(C)c(=O)n2C", "inhibition": "78.4% (active)"}, {"smiles": "COC(CN(C(=O)CCl)C(C(=O)NC1CCCCC1)c1ccccc1C)OC", "note": "(stereo not given)", "inhibition": "63.2% (active)"}, {"smiles": "CC(C)C[C@H](NC(=O)c1nc[nH]c1C(=O)N1CCN(C(=O)OC(C)(C)C)CC1)C(=O)OC(C)(C)C", "inhibition": "2.4% (inactive)"}, {"smiles": "Cc1nn(C(C)(C)C)c(C)c1/C=N/OC(=O)Nc1ccc(Cl)cc1", "inhibition": "71.3% (active)"}, {"smiles": "COc1ccccc1CNC(=O)C1CCN(C(=O)[C@@H]2Cc3ccccc3CN2)CC1", "inhibition": "14.5% (inactive)"}, {"smiles": "Cc1ccc(-c2nc(NC(=O)c3nn(C)cc3[N+](=O)[O-])sc2C)cc1C", "inhibition": "33.4% (inactive)"}, {"smiles": "COc1cc(/C=C2\\CCC/C(=C\\c3ccc(O)c(OC)c3)C2=O)ccc1O", "inhibition": "9.3% (inactive)"}, {"smiles": "CCCc1ccc(-c2c(C)sc(NC(=O)c3ccnn3C)c2C#N)cc1", "inhibition": "86.3% (active)"}, {"smiles": "O=C(CCCN1C(=O)/C(=C/c2cccs2)SC1=S)Nc1cccc(O)c1", "inhibition": "-2.9% (inactive)"}, {"smiles": "Cc1ccc2[nH]c3c(N4CCN(Cc5ccccc5)CC4)ncnc3c2c1", "inhibition": "76.9% (active)"}]}]}
